Inconclusive results are not listed. A number with no mark means an inactive call. Active and inactive are the calls of the source. Calls follow the shape of the dose curve; as a rule, active = well fitted cell-killing curve with a large enough effect in the repeat runs (not every such curve was filed as active); inconclusive = weak or mixed curves, or effect the other way; inactive = no such curve, though single readings can be large or run the other way.
% is scaled to controls: 0 for no effect and ±100 for the full control effect; potency is read from the fitted curve at half-maximal effect.

The experiment in a line: qHTS assay to identify small molecule antagonists of the estrogen related receptor signaling pathway with the pleiotropic PPARgamma coactivator (PGC) from Tox21 10K library - cell viability counter screen (AID 1224840). Also: nearly all actives have a fitted effect of over 40% in size. Particulars: PGC/ERR reporter cells viability, CellTiter-Fluor, 17.5 h; series mostly up to 92.4 µM; viability change, negative = cytotoxic: at the top concentration. The text has this: National Center for Advancing Translational Sciences [NCATS]
NIH Chemical Genomics Center [NCGC]
U.S. Environmental Protection Agency [EPA]
National Institutes of Environmental Health Sciences [NIEHS]
National Toxicology Program [NTP]
U.S. Food and Drug Administration [FDA]
Estrogen related receptors (ERRs), the first orphan nuclear receptors discovered, play an important role in the control of cellular energy metabolism. ERRs are required for high-energy production in response to the environmental challenges. The pleiotropic PPARgamma coactivator (PGC) is a major partner of ERR and a key regulator in energy homeostasis. Together they have been implicated in the etiology of metabolic disorders such as Type 2 diabetes and metabolic syndrome. ERR-alpha was also identified as an adverse marker for breast cancer progression; ERR-alpha-positive tumors have a poor prognosis. To screen and to identify environmental compounds that perturb the ERR and PGC/ERR signaling pathways could provide valuable information for potential therapeutic or preventive measures in the treatment of metabolic disease. To differentiate true PGC/ERR antagonists or agonist from cytotoxic substances, the assay is multiplexed with cell viability assay.
Tox21 Assay Protocol Summary:
The PGC/ERR cells were dispensed at 2,000 cells/5 ul/well in 1536-well white plates using a Multidrop dispenser. After the assay plates were incubated at a 37 C/5% CO2 incubator for 6 hours, 23 nL of compounds dissolved in DMSO, positive and negative controls or DMSO only was transferred to the assay plate by a pin tool. The plates were incubated at 37 C for 17.5 hours. 1 ul/well of CellTiter-Fluor reagent was added into the assay plates using a Flying Reagent Dispenser. After 30-minute incubation at 37 C/5% CO2, the fluorescence intensity in the plates was measured using a ViewLux plate reader.
For orientation: In qHTS, concentration-response curves come from the screen itself.
Take `Nc1ccc(Cl)cc1[N+](=O)[O-]`: the “viability change, negative = cytotoxic” value is -15.2%.

`CC1CN(c2cc3c(cc2F)c(=O)c(C(=O)O)cn3-c2ccc(F)cc2F)CCN1` (stereo not given): the viability change, negative = cytotoxic was 0.948% [at 8.39 µM].

As to `CCCCC/C(=C\c1ccccc1)CO`, the “viability change, negative = cytotoxic” value is -4.85%.

For the compound `Nc1ccc(S(=O)(=O)O)c(N)c1`, the “viability change, negative = cytotoxic” value was -6.35%.

In the case of `CC(=O)OCC(=O)[C@H]1CC[C@H]2[C@@H]3CCC4=CC(=O)CC[C@]4(C)[C@H]3CC[C@]12C`, the “viability change, negative = cytotoxic” value is 8.26% [at 42.5 µM].

In the case of `C[C@@H]1C[C@H]2[C@@H]3CCC4=CC(=O)C=C[C@]4(C)[C@@]3(F)[C@@H](O)C[C@]2(C)[C@H]1C(=O)CO`, the “viability change, negative = cytotoxic” value is -1.77% [at 42.5 µM].

On to `ON(Cc1ccccc1)Cc1ccccc1`, for which the “viability change, negative = cytotoxic” value was 2.4%.

For the compound `O=C1NCCN1`, the “viability change, negative = cytotoxic” value is 11.2%.

In the case of `CCC(C(=O)OCCN(CC)CC)c1ccccc1` (stereo not given), the “viability change, negative = cytotoxic” value was 23.1% [at 42.5 µM].

Regarding `O=C(O)c1cccnc1C(=O)O`, the “viability change, negative = cytotoxic” value was 0.955%.

Regarding `COC(=O)CC(=O)C(C)(C)C`, the “viability change, negative = cytotoxic” value is -6.78%.

With `CCCCN(CCCC)C(=S)SSC(=S)N(CCCC)CCCC`, the “viability change, negative = cytotoxic” value is -27.5%.

Turning to `CC(C)=CC=O`, the “viability change, negative = cytotoxic” value was -0.242%.

Consider `CC(CCO)CCc1ccccc1` (stereo not given), for which the “viability change, negative = cytotoxic” value was -1.04%.

Take `CCn1cc(C(=O)O)c(=O)c2cc(F)c(N3CCNCC3)nc21`: the “viability change, negative = cytotoxic” value was 13.8% [at 42.5 µM].

Take `CCCOC(=O)c1ccc(N)cc1`: the “viability change, negative = cytotoxic” value was -0.0105% [at 42.5 µM].

For `C[C@]12CCC(=O)C=C1C=C[C@@H]1[C@@H]2CC[C@@]2(C)[C@H]1CC[C@@]21CCC(=O)O1`, the “viability change, negative = cytotoxic” value was -8.79% [at 42.5 µM].

For `O=C(Nc1ccc([N+](=O)[O-])cc1)Nc1ccc([N+](=O)[O-])cc1`, the “viability change, negative = cytotoxic” value is 9.39% [at 42.5 µM].

For `Cc1cc2nc3ccc(=[N+](C)C)cc-3sc2cc1N`, the Potency was 13.3 µM (active).

For `O=C1OCCN1/N=C/c1ccc([N+](=O)[O-])o1`, the “viability change, negative = cytotoxic” value was -1.14% [at 42.5 µM].

As for `CCCCCCCCCCCC[N+](C)(C)CC(=O)[O-]`, the “viability change, negative = cytotoxic” value is -11%.

Turning to `CCCCCCCCCCCC(=O)[O][Sn]([CH2]CCC)([CH2]CCC)[O]C(=O)CCCCCCCCCCC`, the “viability change, negative = cytotoxic” value is -5.78% [at 42.5 µM].

Consider `CCOC(=O)c1ccccc1C`, for which the “viability change, negative = cytotoxic” value is -10.4%.

For the compound `Nc1nc(Cl)nc2c1ncn2[C@@H]1O[C@H](CO)[C@@H](O)[C@@H]1F`, the “viability change, negative = cytotoxic” value is 1.54% [at 42.5 µM].

Consider `C[Si](NC1CCCCC1)(NC1CCCCC1)NC1CCCCC1`, for which the “viability change, negative = cytotoxic” value was -11.2%.

For `C=C(C)C(=O)OCCOC(=O)CC(C)=O`, the “viability change, negative = cytotoxic” value is 0.608%.

On to `Cc1ccc(/C=N/n2c(-c3ccccc3)csc2=S)cc1`, for which the “viability change, negative = cytotoxic” value was -4.9% [at 42.5 µM].

`CCCCCCCCCCCC[N+](C)(C)CCCS(=O)(=O)[O-]`: the “viability change, negative = cytotoxic” value is -9.27%.

Consider `CC(C)CCCCCOC(=O)CCCCC(=O)OCCCCCC(C)C`, for which the “viability change, negative = cytotoxic” value was -1.42%.

Consider `CCCCCC=CCC=CCCCCCCCC(=O)OCC`, for which the “viability change, negative = cytotoxic” value was -8.77% [at 42.5 µM].

For `CC(C)CCCCCCOC(=O)CCCCC(=O)OCCCCCCC(C)C`, the “viability change, negative = cytotoxic” value was 4.58%.

As to `Brc1cc(-c2ccc(Br)c(Br)c2Br)cc(Br)c1Br`, the “viability change, negative = cytotoxic” value was 0.498% [at 42.5 µM].

Regarding `Cc1cc(O)c(C(C)C)cc1Cl`, the Potency entry was “inactive”.

Turning to `CCCCCCCC/C=C\CCCCCCCC(=O)OC(CO)CO`, the “viability change, negative = cytotoxic” value is -4.18%.

`O=Cc1c(Cl)cccc1Cl`: the “viability change, negative = cytotoxic” value is -2.45%.

As for `Cc1cc(C(=C2C=CC(=Nc3ccc(S(=O)(=O)O)cc3S(=O)(=O)O)C=C2)c2ccc(Nc3ccc(S(=O)(=O)O)cc3)cc2)ccc1N`, the “viability change, negative = cytotoxic” value was -10.3% [at 42.5 µM].

On to `Cc1cc(OI)c(C(C)C)cc1-c1cc(C(C)C)c(OI)cc1C`, for which the “viability change, negative = cytotoxic” value is 9.41% [at 42.5 µM].

On to `CC(Cl)C(Cl)Cl` (stereo not given), for which the “viability change, negative = cytotoxic” value was -1.51%.

Regarding `CCC(=O)OC/C=C/c1ccccc1`, the Potency entry is “inactive”.

Regarding `Oc1cc(O)c(Cl)cc1Cl`, the “viability change, negative = cytotoxic” value is -1.83%.

The values are drawn from PubChem BioAssay (Tox21).
